PubChem BioAssay AID743314 (Broad Institute, 2014)
Measured potencies and affinities stand elsewhere. Records with an inconclusive call do not appear. Active and inactive are the calls of the source.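 How the source made its calls: active means fitted half-maximal concentration no higher than twice the top tested dose, in every repeat run; inconclusive means repeat runs disagree, poor fit, or flat partial inhibition; inactive means the rest.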

The compounds below were run against Endoplasmic reticulum aminopeptidase 1 (Homo sapiens) (UniProt Q9NZ08) (assay: inhibition of human ERAP1 enzyme activity – biochemical, cherry-pick, set 2, plate reader, dose response (AID 743314)). Details: Recombinant ERAP1, Leu-AMC fluorescence, 60 min; series mostly up to 11 µM.
Endoplasmic reticulum aminopeptidase 1 (Homo sapiens), sequence (Q9NZ08 whole entry, looked up): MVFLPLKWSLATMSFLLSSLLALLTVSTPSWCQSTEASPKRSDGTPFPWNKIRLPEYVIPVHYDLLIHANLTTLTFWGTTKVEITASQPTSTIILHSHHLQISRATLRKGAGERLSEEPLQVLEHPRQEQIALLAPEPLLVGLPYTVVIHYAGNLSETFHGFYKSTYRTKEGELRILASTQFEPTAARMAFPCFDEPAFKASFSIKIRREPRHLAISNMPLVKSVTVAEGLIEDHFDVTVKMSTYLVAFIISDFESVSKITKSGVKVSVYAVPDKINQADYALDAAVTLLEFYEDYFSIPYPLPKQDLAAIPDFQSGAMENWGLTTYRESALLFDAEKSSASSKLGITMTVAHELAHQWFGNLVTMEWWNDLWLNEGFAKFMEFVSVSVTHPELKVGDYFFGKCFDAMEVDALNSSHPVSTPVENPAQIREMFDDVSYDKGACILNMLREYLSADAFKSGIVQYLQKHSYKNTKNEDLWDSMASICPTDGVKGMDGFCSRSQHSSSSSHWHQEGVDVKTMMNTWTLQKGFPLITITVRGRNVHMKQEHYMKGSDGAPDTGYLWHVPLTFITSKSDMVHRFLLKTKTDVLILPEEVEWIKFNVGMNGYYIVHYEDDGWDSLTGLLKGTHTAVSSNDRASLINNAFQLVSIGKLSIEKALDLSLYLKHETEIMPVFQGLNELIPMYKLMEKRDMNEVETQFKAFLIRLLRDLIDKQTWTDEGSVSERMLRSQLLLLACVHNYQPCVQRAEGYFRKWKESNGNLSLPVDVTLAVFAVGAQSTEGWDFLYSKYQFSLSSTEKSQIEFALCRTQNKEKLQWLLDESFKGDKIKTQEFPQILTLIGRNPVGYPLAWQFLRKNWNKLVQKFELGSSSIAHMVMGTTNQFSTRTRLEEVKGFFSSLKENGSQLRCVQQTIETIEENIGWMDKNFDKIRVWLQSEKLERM

outcome, inactive:
O=c1oc2cc(O)ccc2cc1-c1nc2ccccc2o1
CCOCc1c(C(=O)Nc2ccc(OC)nc2)oc2ccccc12
CCN(CC)c1ccc2c(C)c(Cl)c(=O)oc2c1
Cc1ccc(S(=O)(=O)c2cc3ccc(O)cc3oc2=O)cc1C
